This note sets out measurements from PubChem BioAssay (Tox21).

Each structure is given as a SMILES string. Calls of active or inactive are those of the source. The call rests on the fitted dose curve.
On the % scale 0 is the no-effect control and ±100 the full control effect; potency means the concentration at half of the fitted maximal effect.

This assay in a line: qHTS assay to identify small molecule agonists of the sonic hedgehog signaling (Shh) pathway (AID 1259368). Further: nearly all actives have a fitted effect of over 15% in size. Particulars: NIH/3T3 Gli1-Luc reporter, luciferase, 24 h; series mostly up to 92.4 µM; activity change: at the top concentration. The procedure, abridged:
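NIH/3T3-derived 3T3Gli1-Luc cells carrying a stably integrated Gli1 response element–firefly luciferase reporter were plated, left 4 hr at 37 C, then given compounds in DMSO for 24 hr. Luminescence was read 30 min after adding luciferase reagent.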
For orientation: In qHTS, concentration-response curves come from the screen itself.
As to `CCCCCCOC(=O)C(C)C`, the “activity change” value is -2.59% (inactive).

With `C[C@@H]1C[C@H]2[C@@H]3CCC4=CC(=O)C=C[C@]4(C)[C@@]3(F)[C@@H](O)C[C@]2(C)[C@H]1C(=O)CO`, the “activity change” value is 0.0481% [at 42.5 µM, active compounds read high] (inactive).

Consider `CC(C)(C)C(=O)O`, for which the “activity change” value is -0.374% (inactive).

Consider `CC(C)C(OC(=O)c1ccccc1)C(C)(C)COC(=O)c1ccccc1` (stereo not given), for which the “activity change” value was 3.56% (inactive).

On to `CCCCCCOC(=O)CCCCCCCC(=O)OCCCCCC`, for which the “activity change” value is -0.809% (inactive).

In the case of `O=C(c1ccc(O)cc1)c1ccc(Cl)cc1`, the “activity change” value is 3.78% (inactive).

Take `C[C@@H]1C[C@H]2[C@@H]3CCC4=CC(=O)C=C[C@]4(C)[C@@]3(F)[C@@H](O)C[C@]2(C)[C@@]1(O)C(=O)CO`: the “activity change” value was -5.57% (inactive).

In the case of `O=C(N[C@@H](c1ccccc1)[C@@H]1CCCCN1)c1cccc(C(F)(F)F)c1Cl`, the “activity change” value is -13.5% (inactive).

Regarding `CC[C@H](NC(=O)c1cc(F)ccc1NS(=O)(=O)c1cccc2cccnc12)c1ccccc1`, the “activity change” value is -2.95% (inactive).

As for `Cc1ccc(Nc2nccc(N(C)c3ccc4c(C)n(C)nc4c3)n2)cc1S(N)(=O)=O`, the “activity change” value was -1.52% [at 42.5 µM, active compounds read high] (inactive).

As to `CO[C@H]1O[C@H](CO)[C@@H](O)[C@H](O)[C@H]1O`, the “activity change” value is -0.258% (inactive).

Regarding `C=CCOC(=O)/C=C\C(=O)OCC=C`, the “activity change” value is 1.86% (inactive).

Turning to `CC1(C)C2=CCCC(C)(C)[C@]23CC[C@H]1C3`, the “activity change” value was -0.822% (inactive).

Consider `CC1C2CC(CC2C2CCCC(O)C2)C1(C)C` (stereo not given), for which the “activity change” value was -2.59% (inactive).

For `CCOC(=O)N1CCC(n2c(=O)[nH]c3cc(Cl)ccc32)CC1`, the “activity change” value is 0.234% [at 42.5 µM, active compounds read high] (inactive).

`O=C(CCCN1CCN(c2ccc(F)cc2)CC1)NC1c2ccccc2CSc2ccccc21` (stereo not given): the “activity change” value is -2.39% [at 42.5 µM, active compounds read high] (inactive).

With `C=CC(=C)CCCC(C)(C)OC(C)=O`, the “activity change” value is -3.15% (inactive).

In the case of `Cc1cnc(C)c(C)n1`, the “activity change” value is -2.89% (inactive).

Turning to `OC(CCCN1CCCCC1)(c1ccccc1)c1ccccc1`, the “activity change” value was -0.0007% [at 42.5 µM, active compounds read high] (inactive).

With `CO[C@H]1C=CO[C@@]2(C)Oc3c(C)c(O)c4c(O)c(c5c(c4c3C2=O)=NC2(CCN(CC(C)C)CC2)N=5)NC(=O)/C(C)=C\C=C/[C@H](C)[C@H](O)[C@@H](C)[C@@H](O)[C@@H](C)[C@H](OC(C)=O)[C@@H]1C`, the “activity change” value was -12.5% (inactive).

As for `CCC(=O)Oc1ccc(/C(CC)=C(\CC)c2ccc(OC(=O)CC)cc2)cc1`, the “activity change” value is -5.04% (inactive).

Consider `[O]=[Bi]`, for which the activity change is -0.104% [at 8.39 µM, active compounds read high] (inactive).

On to `Cc1cc2nc3ccc(=[N+](C)C)cc-3sc2cc1N`, for which the “activity change” value is -5.24% [at 42.5 µM, active compounds read high] (inactive).

`CCCCCCCC/C=C\CCCCCCCC(=O)OC(CO)CO`: the “activity change” value was 0.2% (inactive).

`C[C@]12CCC(=O)C=C1C=C[C@@H]1[C@@H]2CC[C@@]2(C)[C@H]1CC[C@@]21CCC(=O)O1`: the “activity change” value is 0.831% [at 42.5 µM, active compounds read high] (inactive).

For `CNCCCC1c2ccccc2C=Cc2ccccc21`, the “activity change” value was -6.34% [at 42.5 µM, active compounds read high] (inactive).

Regarding `Cc1cc(S(=O)(=O)O)ccc1N=Nc1c(O)ccc2ccccc12`, the “activity change” value was -2.05% (inactive).

`CCC(Cc1ccccc1)(C(=O)c1ccc(N2CCOCC2)cc1)N(C)C` (stereo not given): the “activity change” value was 0.174% (inactive).

For `CC1=C(/C=C/C(C)=C\C=C\C(C)=C\C(=O)O)C(C)(C)CCC1`, the Potency is 8.63 µM (active).

With `C=CC(=O)NCOCC(C)C`, the “activity change” value was -0.352% (inactive).

Consider `C=CC(C)(C)CC(=O)OC`, for which the “activity change” value was -18.2% (inactive).

With `CC1(C)C(=O)N(Br)C(=O)N1Cl`, the “activity change” value is 0.111% (inactive).

For the compound `CCNC(=O)N1CCN(CCCC(c2ccc(F)cc2)c2ccc(F)cc2)CC1`, the “activity change” value was -0.208% [at 42.5 µM, active compounds read high] (inactive).

With `O=S(=O)(c1ccccc1)c1ccc(Cl)cc1`, the “activity change” value was 0.451% (inactive).

As to `CC(=N\O)/C(C)=N/O`, the “activity change” value is -2.66% (inactive).
